# Source: PubChem (several laboratories)
# CYP2C19 activ = human CYP2C19 activators, primary screen, biochemical, luminescence | AID 1025, 2008 | Cytochrome P450 2C19 (Homo sapiens), P33261 | 96,000 tested, under 10 active | activation factor at 5 µM | recombinant CYP2C19, luciferin-H EGE luminescence; stronger effect = higher value; 0 = fully inhibited enzyme, 1 = untreated enzyme;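 active means activation factor of at least 2 at 5 µM in the primary screen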
# CYP2C19 inhib = blockers of cytochrome P450 2C19 activity – biochemical, luminescence, ADME assay, primary screen. inhibition, % at 5 µM. P33261. CYP2C19 Supersomes, luciferin-H EGE luminescence, 30 min. actives 21% (n = 96,000);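 active means CYP2C19 inhibition above a set limit at 5 µM in the primary screen, cut at about 50% in these data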
# hDAT+cocaine = changed hDAT dopamine uptake under cocaine IC80, either direction, primary screen, cocaine antagonist project, cell-based, LLC-PK1 hDAT, [14C]-dopamine uptake, MLSMR; Sodium-dependent dopamine transporter (Homo sapiens), Q01959; LLC-PK1 hDAT cells, [14C]-dopamine uptake with cocaine IC80; actives deviate in either direction; B-score at 10 µM; actives 1.3% (n = 110,000);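 active means Z score or B-score, a plate-position-corrected score, falls beyond the plate's 99.7% confidence bounds, in either direction; inactive means both scores lie inside the 99.7% bounds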
# Target sequence (Q01959 whole entry, looked up): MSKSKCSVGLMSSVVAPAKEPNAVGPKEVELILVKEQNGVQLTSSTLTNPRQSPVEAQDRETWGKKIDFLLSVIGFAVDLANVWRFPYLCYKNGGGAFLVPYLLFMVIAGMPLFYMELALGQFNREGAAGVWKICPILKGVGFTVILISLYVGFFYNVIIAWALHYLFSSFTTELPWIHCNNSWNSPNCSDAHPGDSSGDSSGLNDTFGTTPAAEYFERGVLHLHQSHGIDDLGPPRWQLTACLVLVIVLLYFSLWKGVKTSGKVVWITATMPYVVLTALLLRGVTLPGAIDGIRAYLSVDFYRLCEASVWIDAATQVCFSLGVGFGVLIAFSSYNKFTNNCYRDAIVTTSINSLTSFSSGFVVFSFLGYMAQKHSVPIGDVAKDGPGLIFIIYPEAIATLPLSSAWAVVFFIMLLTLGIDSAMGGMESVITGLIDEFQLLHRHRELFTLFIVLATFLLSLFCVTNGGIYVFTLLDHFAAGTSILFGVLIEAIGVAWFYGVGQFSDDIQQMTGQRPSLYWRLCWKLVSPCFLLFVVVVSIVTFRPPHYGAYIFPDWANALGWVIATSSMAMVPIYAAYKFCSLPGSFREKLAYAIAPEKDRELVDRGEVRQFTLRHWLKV
# CYP2C9 act = human CYP2C9 activators, primary screen, biochemical, luminescence; Cytochrome P450 2C9 (Homo sapiens), P11712; recombinant CYP2C9, luciferin-H conversion; stronger effect = higher value; factor 1 = untreated enzyme, 0 = blocked; activation factor at 5 µM; actives 1.4% (n = 96,000); AID 1024, 2008;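 active means activation factor of 2 or more for CYP2C9 at a 5 µM dose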
# D1 allo mod = D1 CRE-luciferase signal change, two-sided – cell-based, HEK293 D1, dopamine EC30, D1 allosteric modulator project, primary screen. actives 5.9% (n = 58,000). D(1A) dopamine receptor (Homo sapiens), P21728. B-score at 10 µM. AID 641, 2007. dopamine EC30 potentiation; actives deviate in either direction;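 active means luminescence count or its row- and column-corrected plate score outside the 99.7% band of the plate's sample wells, on either side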
# CYP2C9 inhib = blockers of cytochrome P450 2C9 activity – biochemical, luminescence, ADME assay, primary screen; actives 20% (n = 96,000); P11712; CYP2C9 Supersomes, luciferin-H conversion; inhibition, % at 5 µM;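 active means blocking of liver enzyme CYP2C9 beyond about 50% at 5 µM, limit read from the data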
# Hits are given with their value; i = inactive; nt = no result given; ! = not confirmed by another sample. Most compounds without a hit are left out; they make up all but 28% or so of the library.
SMILES,CYP2C19 activ,CYP2C19 inhib,hDAT+cocaine,CYP2C9 act,D1 allo mod,CYP2C9 inhib
Cc1ccc(S(=O)(=O)N2CCC(C(=O)OC(C)C(=O)NCc3ccc4c(c3)OCO4)CC2)cc1 (stereo not drawn),i,73.2,i,i,i,i
c1ccc(-n2nnnc2-c2cnc(-c3ccncc3)nc2-c2cccs2)cc1,nt,nt,i,nt,nt,nt
COc1ccc(NC2CS(=O)(=O)CC2NCc2ccco2)cc1 (stereo not drawn),i,89,i,i,i,i
COC(=O)C(NC(=O)c1ccc(F)cc1)(Nc1ncc(S(=O)(=O)c2ccc([N+](=O)[O-])cc2)s1)C(F)(F)F (stereo not drawn),i,50.5,i,i,nt,87.9
O=[N+]([O-])c1ccc(-c2cnc(SCc3ccccc3Cl)[nH]2)cc1,i,i,i,i,nt,52.1
CC(=O)N1CCn2c3ccc(C)cc3c3cccc1c32,nt,nt,i,nt,nt,nt
Cc1ccc(CSCCNC(=O)c2ccc(N(C)S(=O)(=O)c3ccccc3)cc2)cc1,i,i,i,i,nt,86
COc1ccc(Cn2nnc3c(=O)[nH]c(C(=O)NCCc4ccc(F)cc4)nc32)cc1OC,i,i,i,i,i,74
COc1ccc(C2SCC(C(=O)NCc3ccc(F)cc3)N2C(C)=O)cc1 (stereo not drawn),i,i,i,i,nt,i
O=C(Nc1ccc(F)cc1F)c1cc(-c2ccco2)on1,i,i,i,i,i,i
CC1CC(Nc2ccccc2)c2ccccc2N1C(=O)c1cccnc1 (stereo not drawn),nt,nt,i,nt,nt,nt
NC(=O)c1ccsc1NC(=O)COC(=O)C1CCCN1C(=O)c1cccs1 (stereo not drawn),i,72.4,i,i,nt,72.3
CCn1c(Cc2ccccc2)nnc1SCC(=O)Nc1ccc(S(N)(=O)=O)cc1,i,i,i,i,i,i
O=C(CN1CCN(S(=O)(=O)c2cc(Cl)ccc2Cl)CC1)Nc1ccc2c(c1)OCCO2,i,53.9,1.81!,2.2,i,i
COc1ccc(S(=O)(=O)N(CCN2CCOCC2)Cc2cc(OC)ccc2OC)cc1,i,81.4,i,i,i,i
COc1ccc(CCN2CC(C(=O)NCc3ccco3)CC2=O)cc1OC (stereo not drawn),i,i,i,i,nt,i
CCOc1ccc(C(=O)CCC(=O)O)cc1,i,i,i,i,nt,i
CCOC(=O)C1=C(C)N(c2nonc2NC(C)=O)C(N)=C(C#N)C1c1ccccc1F (stereo not drawn),i,73,i,i,i,73
CCn1c(COc2ccccc2C)nnc1SCC(=O)CC(=O)Nc1ccccc1OC,i,i,3.13,2.5,i,i
COc1ccc(NC(=O)CSc2nnc(COc3ccccc3)n2Cc2ccco2)cc1OC,i,i,i,i,i,i
O=C(NC1CC1)c1cc2c(s1)-c1ccccc1OC2,i,i,i,i,-5.84,i
CC(C)Nc1nc(NC(C)C)nc(OCCOC(=O)Nc2ccccc2)n1,i,i,i,i,nt,i
CN1CCN(/C=N/c2c(C#N)cnn2-c2ccccc2)CC1,i,i,i,i,i,i
O=C(NCCc1ccccc1)C1CCN(S(=O)(=O)c2cccs2)CC1,i,i,i,i,i,i
c1ccc(Cc2cc(-c3ccccc3)on2)cc1,nt,nt,i,nt,nt,nt
CCCC(c1nnnn1CCc1ccccc1)N1CCC(C(N)=O)CC1 (stereo not drawn),nt,nt,i,nt,nt,nt
Cn1c(=O)c2c(nc(Br)n2CCSc2nnnn2-c2ccccc2)n(C)c1=O,i,i,i,i,i,i
Oc1ccccc1-c1nnc(COc2ccccc2)o1,i,i,i,i,nt,i
N#Cc1cccc2cnccc12,i,i,-2.9,i,i,i
